# Experimental data as given in PubChem BioAssay (NCATS).
# Inconclusive results are not listed. Activity calls are given as the source filed them. Unless noted, calls follow the shape of the full dose curve.
# Legend:
# [1] = target: Androgen receptor (Homo sapiens) (UniProt P10275); test: qHTS assay for small molecule agonists of androgen receptor signaling (AID 588515; active = well fitted curve in the direction sought with a large enough effect in the signal ratio, with a control signal flat; the % refers to the signal ratio; also: % is scaled to controls: 0 for no effect and ±100 for the full control effect); conditions: AR-UAS-bla HEK293, beta-lactamase ratio, agonist 16 h; stronger effect = higher value
# Androgen receptor (Homo sapiens), sequence (P10275 whole entry, looked up): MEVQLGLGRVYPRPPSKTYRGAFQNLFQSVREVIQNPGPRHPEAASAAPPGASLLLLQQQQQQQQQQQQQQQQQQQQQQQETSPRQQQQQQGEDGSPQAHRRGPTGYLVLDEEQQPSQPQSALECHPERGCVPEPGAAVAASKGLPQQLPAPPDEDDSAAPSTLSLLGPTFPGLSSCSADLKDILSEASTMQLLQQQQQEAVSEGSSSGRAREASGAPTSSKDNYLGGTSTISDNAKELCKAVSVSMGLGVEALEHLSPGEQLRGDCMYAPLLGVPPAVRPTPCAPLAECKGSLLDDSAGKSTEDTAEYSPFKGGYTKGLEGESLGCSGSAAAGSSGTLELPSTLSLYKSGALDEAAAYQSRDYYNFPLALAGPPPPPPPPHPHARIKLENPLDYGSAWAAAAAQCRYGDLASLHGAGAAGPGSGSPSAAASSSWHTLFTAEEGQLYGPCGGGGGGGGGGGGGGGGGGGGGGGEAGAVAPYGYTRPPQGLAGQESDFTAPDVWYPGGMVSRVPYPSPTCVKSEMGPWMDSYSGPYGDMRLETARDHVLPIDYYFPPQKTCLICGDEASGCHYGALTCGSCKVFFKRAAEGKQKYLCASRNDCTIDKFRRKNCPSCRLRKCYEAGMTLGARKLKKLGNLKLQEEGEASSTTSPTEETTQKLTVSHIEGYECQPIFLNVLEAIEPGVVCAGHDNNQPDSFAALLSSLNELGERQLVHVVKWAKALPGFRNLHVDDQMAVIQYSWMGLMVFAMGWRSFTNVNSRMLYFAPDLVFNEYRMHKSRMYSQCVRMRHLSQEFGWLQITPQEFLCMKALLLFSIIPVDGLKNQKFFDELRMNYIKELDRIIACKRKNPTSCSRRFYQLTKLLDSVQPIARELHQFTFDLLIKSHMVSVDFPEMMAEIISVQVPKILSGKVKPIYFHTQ
# Procedure, shortened: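 EC50 and efficacy came from Hill fits of titrations (up to 92 uM) normalized to 30 nM R1881 as 100% and DMSO as 0%. Compound exposure was 16 h at 37 C on AR-UAS-bla HEK293 cells, with a 405/460/530 nm CCF4 fluorescence read.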
# [2] = target: Androgen receptor (Homo sapiens) (UniProt P10275); test: qHTS assay for small molecule antagonists of androgen receptor signaling (AID 588516; active = well fitted curve in the direction sought with a large enough effect in the signal ratio, with a control signal flat, not every such curve was filed as active; the % refers to the signal ratio; also: % is scaled to controls: 0 for no effect and ±100 for the full control effect)
# Procedure, shortened: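 HEK293 AR-UAS-bla cells, 10% dialyzed FBS medium; cpd titration + R1881 10 nM final, 16 h 37 C; CCF4 2 h RT; FRET ratio; IC50/efficacy via Hill fit.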
# [3] = target: Peroxisome proliferator-activated receptor delta (Homo sapiens) (UniProt Q03181); test: qHTS assay for small molecule agonists of peroxisome proliferator-activated receptor delta signaling (AID 588534);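 also: 0% = DMSO basal wells and 100% = positive control agonist at 10 µM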
# Peroxisome proliferator-activated receptor delta (Homo sapiens), sequence (Q03181 whole entry, looked up): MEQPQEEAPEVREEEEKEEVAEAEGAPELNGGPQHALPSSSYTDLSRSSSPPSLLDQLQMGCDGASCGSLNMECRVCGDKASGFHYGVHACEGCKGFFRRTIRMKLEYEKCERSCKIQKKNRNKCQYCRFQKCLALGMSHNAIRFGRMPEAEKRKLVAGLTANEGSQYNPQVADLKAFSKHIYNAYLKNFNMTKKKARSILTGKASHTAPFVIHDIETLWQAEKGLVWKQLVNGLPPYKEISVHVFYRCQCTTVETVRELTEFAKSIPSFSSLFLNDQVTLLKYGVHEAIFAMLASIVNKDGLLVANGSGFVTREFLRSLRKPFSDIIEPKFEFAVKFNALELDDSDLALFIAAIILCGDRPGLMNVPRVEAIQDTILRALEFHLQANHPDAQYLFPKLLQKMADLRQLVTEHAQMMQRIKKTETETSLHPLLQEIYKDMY
# Procedure, shortened: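 Cells carrying a PPAR-delta beta-lactamase reporter were treated with compounds for 18 h at 37 °C in agonist mode. CCF4 fluorescence was read after 2 h; EC50 and efficacy from Hill fits.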
# [4] = qHTS assay for small molecule antagonists of peroxisome proliferator-activated receptor delta signaling (AID 588535; active = well fitted inhibition curve with a large enough effect in the signal ratio, with a control signal flat, not every such curve was filed as active; the % refers to the signal ratio;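 as to max response: cells co-treated with a PPAR-delta agonist as stimulator during compound exposure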); conditions: HEK293T PPARd-UAS-bla, beta-lactamase FRET ratio, 18 h; 460 nm channel
# Procedure, shortened: (§1)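 Antagonist-mode beta-lactamase reporter (GeneBLAzer PPAR-delta-UAS-bla) in HEK293T cells, 2% charcoal/dextran FBS, 4000 cells/well. Compound titrations, 18 h at 37 C; CCF4 ratio read, IC50 and efficacy from Hill fits.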
# [5] = target: Peroxisome proliferator-activated receptor delta (Homo sapiens) (UniProt Q03181); test: as above
# Procedure, shortened: as §1
# [6] = target: Vitamin D3 receptor (Homo sapiens) (UniProt P11473); test: qHTS assay for small molecule antagonists of vitamin D receptor signaling (AID 588541);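 also: receptor activated by calcitriol during compound treatment; series mostly up to about 77 µM; % is scaled to controls: 0 for no effect and ±100 for the full control effect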
# Vitamin D3 receptor (Homo sapiens), sequence (P11473 whole entry, looked up): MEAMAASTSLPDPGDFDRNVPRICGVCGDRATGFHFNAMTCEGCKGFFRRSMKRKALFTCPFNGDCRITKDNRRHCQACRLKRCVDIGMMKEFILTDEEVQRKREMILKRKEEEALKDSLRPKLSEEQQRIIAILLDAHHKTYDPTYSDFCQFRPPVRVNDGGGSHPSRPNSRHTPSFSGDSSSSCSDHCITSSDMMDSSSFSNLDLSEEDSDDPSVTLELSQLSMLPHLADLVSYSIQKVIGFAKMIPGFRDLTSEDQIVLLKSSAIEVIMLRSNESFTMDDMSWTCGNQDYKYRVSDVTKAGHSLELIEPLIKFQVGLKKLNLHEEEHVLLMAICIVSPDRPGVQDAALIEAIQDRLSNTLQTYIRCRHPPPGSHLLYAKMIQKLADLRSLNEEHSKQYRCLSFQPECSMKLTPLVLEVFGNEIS
# Procedure, shortened: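 VDR-UAS-bla HEK293T cells in 2% charcoal-stripped FBS were stimulated with 1-alpha,25-dihydroxyvitamin D3 (3 nM final) plus compound for 16 h at 37 C. The beta-lactamase CCF4 readout was normalized to 50 nM agonist and DMSO, and Hill fits gave IC50.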
# [7] = target: Vitamin D3 receptor (Homo sapiens) (UniProt P11473); test: qHTS assay for small molecule agonists of vitamin D receptor signaling (AID 588543);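 also: 0% = DMSO basal and 100% = reference agonist control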
# Procedure, shortened: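 β-lactamase reporter, VDR-UAS-bla HEK293T, agonist mode. Cells plated 5 h at 37 °C, compound titration 16 h at 37 °C, CCF4 dye 2 h RT, ratio 460/530 nm. Hill fit → EC50, efficacy vs 50 nM 1α,25-(OH)2D3.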
# [8] = qHTS assay for small molecule antagonists of retinoid X receptor alpha signaling (AID 588546; active = well fitted inhibition curve with a large enough effect in the signal ratio, with a control signal flat, not every such curve was filed as active; the % refers to the signal ratio;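 also: cells stimulated with 9-cis-retinoic acid as agonist; % is scaled to controls: 0 for no effect and ±100 for the full control effect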); conditions: HEK293T RXRa-UAS-bla, beta-lactamase ratio, antagonist mode; measured here: W530 green channel, cytotoxicity proxy
# Procedure, shortened: (§2)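 Beta-lactamase reporter inhibition, read as CCF4 fluorescence ratio (ex 405, em 460/530 nm) after 2 h at RT. HEK293T UAS-bla cells, 2500/well, were stimulated with 9-cis-RA at 500 or 100 nM final alongside test compound for 18 h at 37 C.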
# [9] = target: Retinoic acid receptor RXR-alpha (Homo sapiens) (UniProt P19793); test: as above; conditions: HEK293T RXRa-UAS-bla, beta-lactamase ratio, antagonist mode
# Retinoic acid receptor RXR-alpha (Homo sapiens), sequence (P19793 whole entry, looked up): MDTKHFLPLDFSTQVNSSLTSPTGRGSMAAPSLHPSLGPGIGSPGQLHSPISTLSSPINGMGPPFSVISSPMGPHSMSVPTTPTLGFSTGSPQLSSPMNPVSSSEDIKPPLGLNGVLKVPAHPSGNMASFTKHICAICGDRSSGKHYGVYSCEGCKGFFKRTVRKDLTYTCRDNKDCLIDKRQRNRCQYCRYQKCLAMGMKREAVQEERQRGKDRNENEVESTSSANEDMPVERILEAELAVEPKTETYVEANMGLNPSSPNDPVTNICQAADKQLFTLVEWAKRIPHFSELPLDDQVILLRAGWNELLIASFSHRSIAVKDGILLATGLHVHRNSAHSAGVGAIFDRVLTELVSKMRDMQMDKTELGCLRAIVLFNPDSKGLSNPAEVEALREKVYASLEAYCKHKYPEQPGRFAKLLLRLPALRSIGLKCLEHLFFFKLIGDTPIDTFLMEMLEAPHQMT
# Procedure, shortened: as §2
# [10] = target: Thyroid hormone receptor beta (Homo sapiens) (UniProt P10828); test: qHTS assay for small molecule antagonists of thyroid hormone receptor beta signaling (AID 588547; active = well fitted inhibition curve with a large enough effect in the signal ratio, with a control signal flat, not every such curve was filed as active; the % refers to the signal ratio); conditions: TR-UAS-bla HEK293, beta-lactamase ratio, antagonist mode, 18 h
# Thyroid hormone receptor beta (Homo sapiens), sequence (P10828 whole entry, looked up): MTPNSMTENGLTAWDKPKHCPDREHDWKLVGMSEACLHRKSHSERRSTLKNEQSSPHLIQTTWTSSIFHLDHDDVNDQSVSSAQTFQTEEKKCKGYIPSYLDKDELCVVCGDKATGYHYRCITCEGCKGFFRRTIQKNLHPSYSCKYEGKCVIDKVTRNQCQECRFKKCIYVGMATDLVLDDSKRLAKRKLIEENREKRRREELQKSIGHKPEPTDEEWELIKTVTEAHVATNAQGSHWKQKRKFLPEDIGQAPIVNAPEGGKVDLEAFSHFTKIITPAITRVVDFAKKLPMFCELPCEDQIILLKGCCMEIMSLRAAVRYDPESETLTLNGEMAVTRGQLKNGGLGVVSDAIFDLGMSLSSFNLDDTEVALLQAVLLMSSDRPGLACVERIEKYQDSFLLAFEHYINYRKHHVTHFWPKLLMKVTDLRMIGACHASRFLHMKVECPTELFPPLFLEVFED
# Procedure, shortened: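 TR-UAS-bla GripTite HEK293 cells in 2% charcoal/dextran FBS medium; compounds 0.59 nM to 92 uM with T3 at 0.4nM final, 18 h at 37 C. Beta-lactamase read by CCF4 fluorescence (460/530 nm); Hill fits gave IC50 and efficacy.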
# [11] = qHTS assay for small molecule agonists of the antioxidant response element (ARE) signaling pathway (AID 651741; active = well fitted activation curve with a large enough effect in the signal ratio; the % refers to the signal ratio; also: potency is read from the fitted curve at half-maximal effect)
# Procedure, shortened: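 CellSensor ARE-bla HepG2 cells (2,000/well) carrying ARE-driven beta-lactamase, exposed 16 h at 37 C. LiveBLAzer B/G FRET substrate added for 2 h at room temperature; fluorescence intensity read.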
# [12] = qHTS assay for small molecule activators of the p53 signaling pathway (AID 651743; active = well fitted activation curve with a large enough effect in the signal ratio, not every such curve was filed as active; the % refers to the signal ratio; also: series mostly up to about 92 µM; % of control where 0% means no effect); conditions: HCT-116 p53RE-bla, beta-lactamase FRET ratio, 16 h; activation: stronger effect = higher value
# Procedure, shortened: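 p53RE-bla HCT-116 cells carrying a beta-lactamase reporter under p53 response elements were exposed to compounds for 16 hours at 37 C. Reporter activity read as fluorescence after 2 hours at room temperature with LiveBLAzer B/G FRET substrate.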
# [13] = qHTS assay for small molecule activators of the nuclear factor-kappa B (NF-kB) signaling pathway (AID 651749; active = well fitted activation curve with a large enough effect in the signal ratio; the % refers to the signal ratio; also: series mostly up to about 77 µM; % of control where 0% means no effect); conditions: NF-kB-bla ME-180 cells, beta-lactamase FRET ratio, 16 h; activation: stronger effect = higher value
# Procedure, shortened: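 NF-kB-bla ME-180 cells carrying a beta-lactamase reporter under an NF-kB response element, 2,000 cells/well, exposed to compound for 16 hr at 37C; FRET-based beta-lactamase fluorescence read-out of pathway activation.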
# [14] = qHTS assay for environmental chemicals that activate the Aryl hydrocarbon Receptor (AhR) signaling pathway (AID 651777; active = well fitted curve in the direction sought with a large enough effect; an effect the other way counts as inactive or inconclusive; also: % of control where 0% means no effect; nearly all actives have a fitted effect of over 15% in size); conditions: 1A2-DRE human hepatoma cells, luciferase, 24 h; activation: stronger effect = higher value
# Procedure, shortened: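 Stable CYP1A2 promoter/DRE-luciferase human hepatoma line treated 24 hr; One-Glo luminescence, 30 min RT.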
# [15] = target: Peroxisome proliferator-activated receptor alpha (Homo sapiens) (UniProt Q07869); test: qHTS assay for small molecule agonists of the peroxisome proliferator-activated receptor alpha (PPARalpha) signaling pathway (AID 651778; active = well fitted curve in the direction sought with a large enough effect; an effect the other way counts as inactive or inconclusive; also: % of control where 0% means no effect); conditions: PathHunter PPARalpha complementation, chemiluminescence, 6 h; max response: stronger effect = higher value
# Peroxisome proliferator-activated receptor alpha (Homo sapiens), sequence (Q07869 whole entry, looked up, the tested form may be a part): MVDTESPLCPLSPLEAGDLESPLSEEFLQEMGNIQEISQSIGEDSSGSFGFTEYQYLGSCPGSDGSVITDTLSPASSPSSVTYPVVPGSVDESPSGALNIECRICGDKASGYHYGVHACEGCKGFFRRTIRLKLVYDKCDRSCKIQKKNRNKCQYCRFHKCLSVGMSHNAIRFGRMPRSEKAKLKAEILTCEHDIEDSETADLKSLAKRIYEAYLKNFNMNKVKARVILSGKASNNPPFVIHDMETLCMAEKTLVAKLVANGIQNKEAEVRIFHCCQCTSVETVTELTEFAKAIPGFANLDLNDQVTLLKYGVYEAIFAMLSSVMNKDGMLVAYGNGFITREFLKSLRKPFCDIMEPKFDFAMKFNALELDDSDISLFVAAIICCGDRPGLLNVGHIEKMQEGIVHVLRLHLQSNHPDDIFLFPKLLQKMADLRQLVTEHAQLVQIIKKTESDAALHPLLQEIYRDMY
# Procedure, shortened: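 Enzyme-fragment complementation assay in which ligand-bound PPARalpha translocates and forms an active enzyme that generates chemiluminescence. Cells were plated overnight, exposed to compound for 6 hr at 37 C, and then given detection reagent for 60 min at room temperature.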
# [16] = qHTS assay for small molecule agonists of the antioxidant response element (ARE) signaling pathway measured by Nrf2-dependant transcriptional activity - cell viability counter screen (AID 720653; active = well fitted curve in the direction sought with a large enough effect in the repeat runs; an effect the other way counts as inactive or inconclusive; also: % is scaled to controls: 0 for no effect and ±100 for the full control effect); conditions: ARE-bla HepG2 viability, CellTiter-Glo ATP luminescence, 16 h; max response: stronger effect = lower value
# Procedure, shortened: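 ARE-bla HepG2 cells treated with compounds for 16 h at 37C; this counter screen measures viability as intracellular ATP by CellTiter-Glo luminescence after 30 min at room temperature.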
# [17] = qHTS assay for cell viability of HEK293 cells (AID 743288; active = well fitted curve in the direction sought with a large enough effect; an effect the other way counts as inactive or inconclusive; also: % is scaled to controls: 0 for no effect and ±100 for the full control effect; nearly all actives have a fitted effect of over 50% in size); conditions: ATP luminescence (CellTiter-Glo), 18 h; max response: stronger effect = lower value
# Procedure, shortened: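 Environmental chemicals tested in qHTS format against parental HEK293 cells; 18 h treatment, 37 C; read-out ATP luminescence (CellTiter-Glo), 30 min RT development.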
# [18] = qHTS assay for cell viability of the p53RE-bla HCT-116 cell line (AID 743292; active = well fitted curve in the direction sought with a large enough effect; an effect the other way counts as inactive or inconclusive; also: % is scaled to controls: 0 for no effect and ±100 for the full control effect; nearly all actives have a fitted effect of over 55% in size)
# Procedure, shortened: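 Readout: CellTiter-Glo luminescence after 30 min RT. Treatment: compounds in DMSO, 16 h, 37 C. Cells: CellSensor p53RE-bla HCT-116, 4,000/well, preincubated 5 h.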
# [19] = target: Bile acid receptor (Homo sapiens) (UniProt Q96RI1); test: qHTS assay for small molecule antagonists of farnesoid X receptor signaling (AID 588526); also: % is scaled to controls: 0 for no effect and ±100 for the full control effect
# Bile acid receptor (Homo sapiens), sequence (Q96RI1 whole entry, looked up): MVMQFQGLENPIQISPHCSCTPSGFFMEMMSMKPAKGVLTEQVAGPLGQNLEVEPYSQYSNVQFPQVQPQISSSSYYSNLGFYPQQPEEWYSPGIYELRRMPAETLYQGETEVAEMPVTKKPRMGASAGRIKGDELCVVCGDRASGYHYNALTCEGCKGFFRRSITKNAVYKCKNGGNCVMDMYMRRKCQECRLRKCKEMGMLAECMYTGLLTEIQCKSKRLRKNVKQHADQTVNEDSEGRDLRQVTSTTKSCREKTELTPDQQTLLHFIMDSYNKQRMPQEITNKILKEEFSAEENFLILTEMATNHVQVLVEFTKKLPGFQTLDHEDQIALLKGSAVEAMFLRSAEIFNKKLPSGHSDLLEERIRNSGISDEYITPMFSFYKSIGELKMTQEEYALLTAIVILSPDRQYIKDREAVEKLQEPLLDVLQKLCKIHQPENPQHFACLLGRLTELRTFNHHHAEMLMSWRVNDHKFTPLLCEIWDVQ
# Procedure, shortened: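 Antagonist mode: titrated compounds tested against chenodeoxycholic acid stimulation (normalized to 50 uM CDCA and DMSO) in GeneBLAzer HEK293T cells for 16 h. Beta-lactamase read by CCF4 fluorescence; IC50 from Hill fits.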
# [20] = target: Bile acid receptor (Homo sapiens) (UniProt Q96RI1); test: qHTS assay for small molecule agonists of farnesoid X receptor signaling (AID 588527); conditions: HEK293T FXR-UAS-bla, beta-lactamase ratio, 16 h; activation: stronger effect = higher value;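 also: series mostly up to about 77 µM; 0% = vehicle basal and 100% = reference agonist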
# Procedure, shortened: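 FXR-UAS-bla HEK293T, 10% dialyzed FBS; cpds up to 92 uM titration, 16 h 37 C; CCF4 dye 2 h RT; fluorescence. Normalized to chenodeoxycholic acid 100 uM (100%) and DMSO (0%); Hill fit gives EC50, efficacy.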
# [21] = target: Glucocorticoid receptor (Homo sapiens) (UniProt P04150); test: qHTS assay for small molecule agonists of glucocorticoid receptor signaling (AID 588532; active = well fitted curve in the direction sought with a large enough effect in the signal ratio, with a control signal flat; the % refers to the signal ratio;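 also: 100% = dexamethasone at 0.1 µM and 0% = DMSO only wells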); conditions: HeLa MMTV-bla, beta-lactamase ratio, agonist, 18 h; activation: stronger effect = higher value, percent of dexamethasone control, DMSO zero
# Glucocorticoid receptor (Homo sapiens), sequence (P04150 whole entry, looked up): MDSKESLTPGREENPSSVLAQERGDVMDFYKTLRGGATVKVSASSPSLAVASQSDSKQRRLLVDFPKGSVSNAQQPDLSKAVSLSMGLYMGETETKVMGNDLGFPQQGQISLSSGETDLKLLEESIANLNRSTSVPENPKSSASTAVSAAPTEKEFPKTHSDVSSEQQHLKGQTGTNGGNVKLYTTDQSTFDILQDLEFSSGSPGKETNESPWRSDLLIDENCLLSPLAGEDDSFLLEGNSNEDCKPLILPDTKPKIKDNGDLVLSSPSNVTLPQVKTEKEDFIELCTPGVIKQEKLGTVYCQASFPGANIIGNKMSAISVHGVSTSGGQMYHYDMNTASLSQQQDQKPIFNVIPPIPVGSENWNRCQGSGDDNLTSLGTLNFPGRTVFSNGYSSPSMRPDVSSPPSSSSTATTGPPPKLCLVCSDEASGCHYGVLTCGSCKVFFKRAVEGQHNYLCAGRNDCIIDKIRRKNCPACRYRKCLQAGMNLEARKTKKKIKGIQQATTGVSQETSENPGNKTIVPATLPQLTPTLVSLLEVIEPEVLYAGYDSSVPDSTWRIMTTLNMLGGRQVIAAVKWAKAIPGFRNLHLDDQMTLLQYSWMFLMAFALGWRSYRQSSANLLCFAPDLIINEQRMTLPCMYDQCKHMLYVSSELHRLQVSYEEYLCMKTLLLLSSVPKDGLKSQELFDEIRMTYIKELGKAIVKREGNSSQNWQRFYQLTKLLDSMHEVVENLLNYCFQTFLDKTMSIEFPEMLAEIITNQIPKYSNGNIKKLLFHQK
# Procedure, shortened: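 HeLa GRE-bla reporter cells; 18 h compound exposure at 37 C; 2 h CCF4 loading at room temperature; fluorescence at 460 and 530 nm; EC50 by Hill equation.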
# [22] = target: Glucocorticoid receptor (Homo sapiens) (UniProt P04150); test: qHTS assay for small molecule antagonists of glucocorticoid receptor signaling (AID 588533; active = well fitted inhibition curve with a large enough effect in the signal ratio, with a control signal flat, not every such curve was filed as active; the % refers to the signal ratio; also: % is scaled to controls: 0 for no effect and ±100 for the full control effect)
# Procedure, shortened: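 Antagonist-mode qHTS: compound titrations added to GRE-bla HeLa cells, then dexamethasone 2 nM final; 18 h, 37 C. CCF4 FRET fluorescence normalized to dexamethasone and DMSO; IC50 from Hill fit.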
# [23] = target: Thyroid hormone receptor beta (Homo sapiens) (UniProt P10828); test: qHTS assay for small molecule agonists of thyroid hormone receptor beta signaling (AID 588545);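 also: 0% = DMSO only and 100% = 10 nM T3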
# Procedure, shortened: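 Efficacy and EC50 values derive from Hill fits of qHTS titration data, normalized to 10 nM T3 and DMSO-only wells. HEK 293 reporter cells were stimulated for 18 hrs at 37 C, with beta-lactamase activity measured by CCF4 fluorescence.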
# [24] = qHTS assay for small molecule agonists of the antioxidant response element (ARE) signaling pathway measured by Nrf2-dependant transcriptional activity (AID 720636; active = well fitted curve in the direction sought with a large enough effect in the repeat runs; an effect the other way counts as inactive or inconclusive;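 also: HepG2 cells with an ARE-driven luciferase reporter; % of control where 0% means no effect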)
# Procedure, shortened: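 Reporter gene assay, HepG2 ARE-luc: 16 hr compound, 37 C, 5% CO2; read-out luciferase luminescence.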
# [25] = target: Nuclear receptor subfamily 1 group I member 2 (Rattus norvegicus) (UniProt Q9R1A7); test: qHTS assay for small molecule activators of the rat pregnane X receptor (rPXR) signaling pathway (AID 651751; call rule not given here; also: 0% is about no effect); conditions: rPXR reporter cells, luciferase (One-Glo), 24 h
# Nuclear receptor subfamily 1 group I member 2 (Rattus norvegicus), sequence (Q9R1A7 whole entry, looked up): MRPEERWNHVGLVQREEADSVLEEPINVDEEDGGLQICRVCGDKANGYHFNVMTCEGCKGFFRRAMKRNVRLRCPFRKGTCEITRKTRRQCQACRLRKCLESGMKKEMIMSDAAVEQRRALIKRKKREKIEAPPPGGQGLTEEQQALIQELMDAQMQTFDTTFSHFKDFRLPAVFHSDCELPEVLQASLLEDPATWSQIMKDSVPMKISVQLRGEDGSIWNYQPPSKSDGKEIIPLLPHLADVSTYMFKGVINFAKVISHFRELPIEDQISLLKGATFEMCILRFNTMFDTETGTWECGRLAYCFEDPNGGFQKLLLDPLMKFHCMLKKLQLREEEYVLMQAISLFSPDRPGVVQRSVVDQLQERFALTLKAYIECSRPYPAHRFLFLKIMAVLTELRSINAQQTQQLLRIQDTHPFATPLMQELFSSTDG
# [26] = qHTS assay for small molecule activators of the human pregnane X receptor (PXR) signaling pathway (AID 720659; call rule not given here; also: 0% is about no effect)
smiles,measurement,setting,value
CCOP(=S)(OCC)SC(CCl)N1C(=O)c2ccccc2C1=O (stereo not drawn),activation,[1],-16.4% (inactive)
same,Potency,[2],inactive
same,outcome,[3],inactive
same,max response,[4],51.4%
same,Potency,[5],inactive
same,Potency,[6],inactive
same,outcome,[7],inactive
same,max response,[8],3.14%
same,max response,[9],7.55% (inactive)
same,activity change % (negative = inhibition),[10],7.21% (inactive)
same,Potency,[11],27.3 µM (active)
same,activation,[12],-5.87% (inactive)
same,activation,[13],-1.92% (inactive)
same,activation,[14],0.999% (inactive)
same,max response,[15],-0.704% (inactive)
same,max response,[16],-13.6% (inactive)
same,max response,[17],-5.75% (inactive)
same,Potency,[18],inactive
CC(O)CN(CC(C)O)CC(C)O (stereo not drawn),Potency,[19],inactive
same,activation,[20],0.256% (inactive)
same,activation,[21],4.4% (inactive)
same,Potency,[22],inactive
same,outcome,[3],inactive
same,max response,[4],-32.2%
same,Potency,[5],inactive
same,Potency,[23],inactive
same,max response,[8],-0.813%
same,max response,[9],3.2% (inactive)
same,activity change % (negative = inhibition),[10],25% (inactive)
same,Potency,[11],54.5 µM (active)
same,activation,[12],-9.86% (inactive)
same,max response,[15],-2.83% (inactive)
same,Potency,[24],inactive
same,max response,[16],-8.2% (inactive)
same,max response,[17],-4.13% (inactive)
same,Potency,[18],inactive
same,max response,[25],-0.821% (inactive)
same,outcome,[26],inactive
